Source: PubChem BioAssay
MEX-5 binding = MEX-5 zinc finger RNA-binding disruptors – biochemical, C. elegans, fluorescence polarization, MLPCN library, primary screen; MEX-5/FITC-TCR2 RNA binding; hits give low values; activity score (negative = inhibition of binding), % at 10 µM; 300,000 tested, 0.38% active;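 active means inhibition past about -25% in most replicates, and total fluorescence under double the plate's negative control median, limit read from the data; inconclusive means replicates evenly split on the limit, or fluorescence at least double controls; inactive means too little inhibition in most replicates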;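 further: 0% = DMSO and -100% = 5 µM competing unlabeled TCR2 RNA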
Bcl-xL primary = inhibitors of human Bcl-xL, primary screen, biochemical, fluorescence polarization, HTS; AID 2129, 2009; GST-Bcl-xL / FITC-Bim BH3 peptide fluorescence polarization; 320,000 tested, 0.7% active; inhibition, % at 10.9 µM; Bcl-2-like protein 1 (Homo sapiens), Q07817;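 active means inhibition above the mean of all tested compounds plus 3 SD, cutoff set per campaign, cut at about 30% in these data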;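 further: 0% = DMSO wells and 100% = unlabeled Bim-BH3 peptide competitor; inhibitors lower millipolarization by displacing the labeled peptide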
Target sequence (Q07817 whole entry, looked up): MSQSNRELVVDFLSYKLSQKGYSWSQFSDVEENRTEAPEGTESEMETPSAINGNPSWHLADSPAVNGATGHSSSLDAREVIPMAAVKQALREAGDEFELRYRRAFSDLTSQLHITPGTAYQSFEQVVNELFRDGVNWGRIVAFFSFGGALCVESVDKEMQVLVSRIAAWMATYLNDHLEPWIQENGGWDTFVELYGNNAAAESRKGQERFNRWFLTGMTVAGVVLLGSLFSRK
GLD-1 TGE inh = GLD-1/TGE RNA complex disruptors, primary screen, biochemical, fluorescence polarization. Female germline-specific tumor suppressor gld-1 (Caenorhabditis elegans), Q17339. purified GLD-1 + fluorescein TGE RNA. inhibition, % at 5.96 µM. 320,000 tested, 0.44% active. AID 2280, 2010;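 active means percent inhibition above a per-plate cutoff, the plate mean of test compounds plus 3 SD, cut at about 30% in these data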;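 further: 0% = DMSO wells with GLD-1 and probe and 100% = wells lacking GLD-1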
eLon inh = inhibitors of E. coli Lon protease, primary screen, biochemical, fluorescence polarization; purified E. coli Lon protease; 360,000 tested, 0.42% active; inhibition, % at 7.94 µM; P0A9M0; in the data active means inhibition above about 13%, passing the limit was not always enough;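 further: 0% = enzyme with probe and DMSO and 100% = no enzyme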
MCL1 BIM primary = inhibitors of MCL1 binding to BIM-BH3, primary screen, biochemical, fluorescence polarization | inhibition, % at 10.9 µM | AID 2057, 2009 | GST-MCL1 / FITC-Bim-BH3 fluorescence polarization | 320,000 tested, 0.68% active;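 active means inhibition above the mean inhibition of all tested compounds plus 3 SD, set per campaign, cut at about 40% in these data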;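 further: 0% = DMSO wells and 100% = unlabeled Bim-BH3 peptide control; higher means more loss of mP so more displacement of Bim peptide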
Target sequence (Q07820 whole entry, looked up): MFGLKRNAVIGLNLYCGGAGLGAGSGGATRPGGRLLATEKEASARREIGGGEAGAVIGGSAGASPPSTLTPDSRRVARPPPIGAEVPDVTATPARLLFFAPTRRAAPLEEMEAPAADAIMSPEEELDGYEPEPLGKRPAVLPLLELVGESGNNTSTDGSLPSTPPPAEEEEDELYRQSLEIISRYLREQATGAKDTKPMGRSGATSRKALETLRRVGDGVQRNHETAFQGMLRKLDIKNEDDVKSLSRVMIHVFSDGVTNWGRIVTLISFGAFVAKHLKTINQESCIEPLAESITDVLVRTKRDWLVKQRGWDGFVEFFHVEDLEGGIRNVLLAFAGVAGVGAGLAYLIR
Bcl-xL conf = Bcl-xL inhibitors blocking Bim BH3 binding, confirmation, counter-screen for MCL1 inhibitor project, biochemical, fluorescence polarization; shares compounds with MCL1 BIM primary; GST-Bcl-xL / FITC-Bim BH3 peptide FP binding; inhibition, % at 10.9 µM; 1,700 tested, 54% active;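 active means inhibition above a cutoff equal to the mean inhibition of all tested compounds plus 3 SD, cut at about 30% in these data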;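 further: 0% = DMSO wells and 100% = unlabeled Bim BH3 control peptide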
MCL1 inh confirm = inhibitors of MCL1 binding to BIM-BH3, confirmation, biochemical, fluorescence polarization, triplicate; AID 2168, 2009; 1,700 tested, 61% active; shares compounds with MCL1 BIM primary; inhibition, % at 10.9 µM; GST-MCL1 / FITC-Bim-BH3 fluorescence polarization;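 active means inhibition above the average of all tested compounds plus 3 SD, cut at about 40% in these data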;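 further: 0% = DMSO wells and 100% = unlabeled Bim-BH3 control peptide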
GLD-1 TGE cf = GLD-1/TGE RNA binding inhibitors, retest, confirmation, biochemical, fluorescence polarization, triplicate; 550 tested, 10% active; shares compounds with GLD-1 TGE inh; inhibition, % at 5.96 µM; GLD-1/FL-TGE RNA fluorescence polarization;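 active means average inhibition across triplicates above the hit cutoff set in the primary screen, cut at about 32% in these data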;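 further: 0% = GLD-1 with RNA probe and DMSO and 100% = wells lacking GLD-1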
E coli Lon conf = E. coli Lon protease inhibitor retest, confirmation, biochemical, fluorescence polarization | shares compounds with eLon inh | purified E. coli Lon | inhibition, % at 7.94 µM | 1,400 tested, 31% active | AID 602230, 2012; in the data active means inhibition above about 16%;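 further: 0% = enzyme with probe and DMSO and 100% = no enzyme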
An asterisk follows results filed as active; ? = inconclusive; . = no result shown; + = active, no number. In the library only some 1.4% were active in any assay of this set; here they are far more common.

SMILES	MEX-5 binding	Bcl-xL primary	GLD-1 TGE inh	eLon inh	MCL1 BIM primary	Bcl-xL conf	MCL1 inh confirm	E coli Lon conf	others
C[N+]1(C)CCN(c2ccccc2)CC1	-1	-11	3	7	-14	.	.	.
CC(=O)n1cc(C=C2C(=O)NC(=O)NC2=O)c2ccccc21	-4	3	3	-29	-3	.	.	.
Oc1cc(Cl)c(Cl)c(Cl)c1Cl	.	.	.	49*	.	.	.	-12
Nc1ccc2ccc3cccc[n+]3c2c1	?	+	63*	+	+	+	+	+
Cn1cc(C=O)c2nccnc21	.	.	.	4	.	.	.	.
c1ccc2c(c1)CN(Cc1ccc3c(c1)OCO3)Cc1cnnn1-2	.	.	.	8	.	.	.	.
O=c1cc(C(F)(F)F)c2cc3c4c(c2o1)CCCN4CCC3	?	+	+	+	+	179*	+	167*
CN(C)C1(c2nnnn2CCOC(=O)Nc2ccc(Cl)cc2)CCCCC1	1	1	2	4	0	.	.	.
O=C(O)c1ccc2c(c1)C1C(Cl)C(Sc3ccccc3[N+](=O)[O-])CC1C(c1cccc([N+](=O)[O-])c1)N2 (configuration not stated)	.	.	.	2	.	.	.	.
C(CCc1nn[nH]n1)CCc1nn[nH]n1	-3	3	4	-9	3	.	.	.
CCOC(=O)c1sc(/N=C/c2c(O)n(-c3cccc(C)c3)c(=O)[nH]c2=O)c(C#N)c1C	0	-1	-9	-56	-1	.	.	.
COC(=O)CCCCC1SCC(NC(=O)c2ccccc2)C1Cl (configuration not stated)	3	48*	38*	-1	46*	.	.	.	GLD-1 TGE cf=19
CN1CCc2cc3c(c4c2C1Cc1ccccc1-4)OCO3 (configuration not stated)	?	166*	94*	148*	+	77*	87*	99*
COC(=O)Cn1cc(/C=C2\C(=O)NC(=O)N(c3ccccc3)C2=O)c2ccccc21	-43*	4	-7	-30	135*	73*	94*	.
O=[N+]([O-])c1ccc(N2CCOCC2)c2c1no[n+]2[O-]	.	.	.	29*	.	.	.	4
COc1cc2c(cc1OC)-c1c(OC)c(OC)c(OC)c3ccnc(c13)C2=O	-83*	52*	41*	.	55*	59*	56*	.	GLD-1 TGE cf=41*
COc1ccc(OCC(=O)N2CCCC(N3CCN(c4ccccc4C)CC3)C2)cc1 (configuration not stated)	1	2	-3	134*	-2	.	.	-4
COc1ccc(CNC(=O)/C=C/c2ccc3[nH]cc(CCN(C)C)c3c2)cc1	0	9	5	-7	4	.	.	.
CCOc1ccc(N2C(=O)/C(=C/c3ccco3)C(=O)NC2=S)cc1	1	-18	-22	-21	-25	.	.	.
CCN(CC)c1ccc(N=Cc2c(O)n(-c3ccc(OC)cc3)c(=O)[nH]c2=O)cc1	-34*	26	-3	-18	41*	113*	26	.
CN1CCc2nc3sc(C#N)c(N)c3c(-c3cccs3)c2C1	0	20	4	1	22	.	.	.
O=C1NC(=S)NC(=O)C1=Cc1ccc(Br)s1	-3	15	-13	-34	46*	20	53*	.
C[n+]1c(-c2ccccc2)c2cc(N)ccc2c2ccc(N)cc21	-90*	155*	136*	154*	+	189*	+	76*
N#Cc1ccc(/C=C/C(=O)O)cc1	.	6	55*	-1	4	.	.	.	GLD-1 TGE cf=0
Cc1ccc(N2C(=O)NC(=O)/C(=C\c3cn(CC(=O)O)c4ccccc34)C2=O)cc1	?	4	-18	-42	-12	.	.	.
SMILES	MEX-5 binding	Bcl-xL primary	GLD-1 TGE inh	eLon inh	MCL1 BIM primary	Bcl-xL conf	MCL1 inh confirm	E coli Lon conf	others
CNC(=O)Oc1cccc(-c2cn3cc(OC(=O)NC)ccc3n2)c1	.	22	42*	35*	20	.	.	4	GLD-1 TGE cf=13
Cc1nc(CCl)cc(=O)[nH]1	-3	7	7	1	7	.	.	.
Cc1nc2ccc(Cl)cc2c(-c2ccccc2)c1C(=O)O	2	3	7	-2	1	.	.	.
Nc1ccc2nonc2c1[N+](=O)[O-]	?	+	+	193*	+	+	+	+	GLD-1 TGE cf=158*
CCCOC(=O)c1ccccc1C(=O)OCCC	.	4	3	6	-1	.	.	.
O=[N+]([O-])c1ccc(N2CCCCCC2)c2nonc12	?	132*	138*	61*	149*	108*	113*	21*
CCN(CC)CCN1Cc2ccccc2C1=N	2	32*	36*	-3	36	.	.	.	GLD-1 TGE cf=-3
CCOc1cccc(=NC2CCCCC2)c2c(C)n(C)c(C)c12	-5	18	-9	90*	14	.	.	0
Cc1cc2c(C(F)(F)F)cc(=O)oc2c2c1NCCC2	-1	112*	112*	65*	146*	95*	94*	62*
c1coc(CN2Cc3ccccc3-n3nncc3C2)c1	.	.	.	-7	.	.	.	.
Cn1cc(C=C2C(=O)NC(=O)NC2=O)c2ccccc21	?	+	6	117*	+	+	+	+
COc1ccc2c(C)c(CCC(=O)N3C[C@H]4C[C@@H](C3)c3cccc(=O)n3C4)c(=O)oc2c1	2	5	-4	-3	2	.	.	.
O=C1NC(=O)N(CC2CCCO2)C(=O)/C1=C/c1cccs1 (configuration not stated)	-2	9	-8	1	10	.	.	.
COC(=O)C1=C(c2ccc(S(C)(=O)=O)cc2)C[C@@H]2CC[C@H]1N2C(=O)NCCCOC(C)C	4	2	6	-11	0	.	.	.
